This passage reports Potency results from PubChem BioAssay AID720518 (National Center for Advancing Translational Sciences (NCATS), 2013).

Inconclusive results are not listed. Where a call stands in place of a potency, no number is given. Activity calls are given as the source filed them. Calls come from the whole dose curve.

A short description of the experiment: qHTS for Inhibitors of Cell Surface uPA Generation: Wild-type Protective Antigen (WT-PrAg) Counterscreen for Cherry-picked Compounds. The following applies: cells, WT protective antigen toxicity counterscreen; series mostly up to 115 µM. (In general: qHTS replaces the single test concentration by a dilution series.)
For the compound `O=C(OCC(=O)N1CCOCC1)c1c(Cl)ccc(Cl)c1Cl`, the Potency result is “inactive”.

Take `CCCN1CCN(CC(=O)Nc2nncs2)CC1`: the Potency result was “inactive”.

On to `CCCCNC(=O)c1cc2c(-c3ccc(Cl)cc3)nn(C)c2s1`, for which the Potency result was “inactive”.
